# aDG glyco up = increases alpha dystroglycan glycosylation; activation, % at 10 µM; hit rate 0.22% among 360,000; Pro5-aDG cells, alpha-DG glycosylation AlphaScreen (IIH6); 0% Pro5, 100% B10-LARGE cell signal;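 active means activation of at least 8% versus controls, or a plate z-score of at least 8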;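 further: Pro5 are CHO cells carrying HIG-tagged alpha-DG that lacks glycosylation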
# FAS TE block = FAS thioesterase (human) inhibition; P49327; recombinant FAS-TE, OMFH fluorogenic substrate, fluorescence endpoint; inhibition, % at 15 µM; hit rate 0.67% among 360,000; AID 602261;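 active means compounds whose normalised, plate-corrected inhibition of enzyme fluorescence in the single-dose primary screen is 50% or more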;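 further: 0% = DMSO with enzyme and 100% = substrate without enzyme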
# ADAM10 inh = inhibitors of human ADAM10; inhibition, % at 7 µM; recombinant ADAM10, EDANS/DABCYL FRET peptide cleavage, 3 h; O14672; AID 720582; hit rate 0.62% among 370,000;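 active means inhibition above a per-campaign cutoff equal to the mean of compounds falling between control-based bounds plus 3 SD, cut at about 20% in these data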;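 further: 0% = DMSO wells while the 100% control is not disclosed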
# Target sequence (O14672 214-748 limits assumed): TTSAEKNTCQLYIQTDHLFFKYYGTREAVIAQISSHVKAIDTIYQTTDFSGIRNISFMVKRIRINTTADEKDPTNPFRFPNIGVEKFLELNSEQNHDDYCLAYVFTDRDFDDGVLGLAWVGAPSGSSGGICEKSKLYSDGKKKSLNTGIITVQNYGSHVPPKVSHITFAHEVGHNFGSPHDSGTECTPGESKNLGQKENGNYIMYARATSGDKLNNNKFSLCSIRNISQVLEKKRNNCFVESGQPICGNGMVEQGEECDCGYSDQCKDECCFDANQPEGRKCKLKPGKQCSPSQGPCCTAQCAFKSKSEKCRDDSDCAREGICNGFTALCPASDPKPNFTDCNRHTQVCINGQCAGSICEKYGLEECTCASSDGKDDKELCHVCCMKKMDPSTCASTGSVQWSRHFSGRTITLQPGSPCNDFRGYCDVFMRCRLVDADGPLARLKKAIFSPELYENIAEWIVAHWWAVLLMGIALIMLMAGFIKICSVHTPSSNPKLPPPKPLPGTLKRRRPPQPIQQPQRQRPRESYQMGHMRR
# ADAM17 inh = ADAM17 inhibition, QFRET primary screen | recombinant ADAM17, EDANS/DABCYL FRET peptide cleavage | inhibition, % at 6.95 µM | hit rate 0.83% among 370,000 | AID 720648;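 active means inhibition above the mean of compounds lying between control limits plus 3 SD, set per campaign, cut at about 8.5% in these data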;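 further: 0% = DMSO-only wells as the low control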
# GRIN3A LBD mod = modulates the human NR3A ligand-binding domain | Tm shift relative to glycine control, % at 25 µM | hit rate 2.5% among 340,000 | AID 1259313 | NR3A LBD differential scanning fluorimetry, Tm shift; 0% = protein alone, 100% = glycine-bound protein;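 active means melting temperature shift of at least 10% of the positive control shift, at one fixed dose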
# * = called active by the depositor; i = inactive; x = no result shown. In the library only some 4% were active in any assay of this set; here they are far more common.
SMILES,aDG glyco up,FAS TE block,ADAM10 inh,ADAM17 inh,GRIN3A LBD mod
Cc1ccc2c(c1)C(=O)N1c3cc(C)c(C)cc3NC(=O)C1C(=O)N2 (configuration not stated),0,-10,-7,-1,x
C=CCn1c(C(C)NC(=O)c2cccc(C)c2)n[nH]c1=S (configuration not stated),0,-3,6,2,-2
COC(=O)c1ccc(NC(=O)COC(=O)C2=NN(c3ccccc3)C(=O)CC2)cc1,0,-3,-3,-1,1
Nc1c(S(=O)(=O)c2ccccc2)c2nc3ccccc3nc2n1/N=C/c1ccco1,1,24,-267,-76,13*
CC(C)(C)c1ccc(OCCCC(=O)Nc2cccc(S(=O)(=O)N3CCOCC3)c2)cc1,0,23,11,5,4
Nc1ccccc1C#Cc1ccc2[nH]ccc2c1,0,8,-56,-17,19*
O=C(Nc1ccc(Oc2ccc(Cl)cc2)c(Cl)c1)c1cc(I)cc(I)c1O,1,40,-11,-6,31*
O=C(O)C1CC=CCC1C(=O)Nc1cccc(Cl)c1 (configuration not stated),0,-1,9,-1,11*
CCOC(=O)c1c(-c2cccs2)csc1NC(=O)CN1CCOCC1,0,19,11,1,23*
COC(=O)C(Cc1ccccc1)NC(=O)C(N)CC(=O)O (configuration not stated),x,x,8,2,x
CCc1nnc(NC(=O)[C@@H](NS(=O)(=O)c2ccc3c(c2)OCCO3)C(C)C)s1,0,-8,-5,6,-3
Cc1cccc(C(=O)Nc2ccccc2C(=O)OCC(=O)Nc2ccc(C#N)cc2)c1,0,31,11,3,15*
C#CC1(O)CC(C)N(C)C(C)C1 (configuration not stated),0,-8,-17,-5,0
Cc1ccc(S(=O)(=O)N2CCCCC2CCNC(=O)C(=O)NCc2cccnc2)cc1 (configuration not stated),0,0,-1,-3,2
CNS(=O)(=O)c1cccc(C(=O)OCC(=O)c2ccc[nH]2)c1,0,-5,-14,-4,39*
Cc1cccc(NC(=O)c2cccc(NS(=O)(=O)c3ccc(Cl)cc3)c2)c1,0,17,x,x,12*
CC(C)(C)OC(=O)NCCCCCc1cn([C@@H](CO)C(=O)NCCCCCCCCCCC(=O)N2CCN(C(=O)OC(C)(C)C)CC2)nn1,5.8*,8,0,4,-2
CCN1C(=O)[C@@H]2[C@@H](c3ccc(-c4ccc(Cl)c(Cl)c4)c(OC)c3)N3CCC[C@@]3(C(=O)OC)[C@@H]2C1=O,0,35,15,6,-4
O=C(Nc1ccc(Nc2ccccc2)cc1)c1ccc(Br)cc1,0,-2,-3,-4,36*
COc1ccc(NC2CCCCC2NS(=O)(=O)c2ccc(C)cc2)cc1 (configuration not stated),0,9,1,6,2
Cn1cccc1-c1cc(C(=O)N/N=C/c2cc(Br)ccc2O)[nH]n1,0,29,4,0,27*
Cc1[nH]c2ccccc2c1C(=O)CSC(=S)N(C)C,0,-4,-6,-1,16*
FC(F)(F)c1cc(-c2ccccc2)nc(N2CCCCCC2)n1,0,12,0,-6,11*
CN(C)c1ncnc2c1ncn2C1CCCCO1 (configuration not stated),0,-8,-8,3,-1
Cc1ccc2c(c1)[C@@H]1CN(C)CC[C@@H]1N2S(=O)(=O)c1ccc(F)cc1,0,0,-7,-4,14*
SMILES,aDG glyco up,FAS TE block,ADAM10 inh,ADAM17 inh,GRIN3A LBD mod
[O-][n+]1c2ccccc2cc2ccccc21,1,-4,i,-262,46*
COCCNC(=O)CN(c1ccc(OC)c(OC)c1)S(=O)(=O)c1ccc(C)cc1,0,6,2,4,14*
CSc1ccc(/C=C(\NC(=O)c2ccc(C)cc2)C(=O)NN)cc1,0,3,-6,-1,0
CNc1ccc(/C=C/C(=O)c2ccc(C)cc2)cc1[N+](=O)[O-],0,4,7,-2,21*
COc1ccccc1C(=O)NCC(=O)N=Nc1c(O)n(C(C)C)c2ccccc12,0,1,0,0,255*
COc1cc(CN2CCN(Cc3ccc(C)cc3)C(CCO)C2)ccc1O (configuration not stated),1,-5,-9,-2,-1
FC(F)(F)c1ccccc1/C=N/N1CCN(Cc2ccccc2)CC1,0,14,-1,-3,18*
O=[N+]([O-])c1ccc(N/N=C/C=C/c2ccco2)cc1,0,16,8,8,41*
CCOC(=O)[C@H]1[C@H]2COc3ccc(C)cc3[C@@H]2N2C(=O)CN(Cc3ccc(C)cc3)C(=O)[C@@]12C,0,4,2,1,-2
CCSc1nc2sc3c(c2c2[n+]1CC(CBr)O2)CCCC3 (configuration not stated),0,20,-4,-2,-2
COC(=O)c1cc(S(=O)(=O)N2CCN(c3ccc([N+](=O)[O-])cc3)CC2)c[nH]1,0,14,9,1,207*
N#C/C(=C\c1ccncc1)c1ccc(NC(N)=O)cc1,0,-5,-33,-13,5
COC(=O)C1C(O)=C(C=Nc2ccc(N)cc2)C(=O)CC1(C)C (configuration not stated),1,-7,3,-1,-1
CC(=O)Nc1ccc(CN2CCN(c3cccc(C(F)(F)F)c3)CC2)cc1,0,-4,4,1,20*
CCN(CC)S(=O)(=O)c1ccc(C)c(NC(=S)N2CCN(c3ccccn3)CC2)c1,0,-3,6,3,-1
O=C(CCC1COc2ccccc2O1)Nc1ccc(Cl)cn1 (configuration not stated),0,3,6,-2,12*
CN(CC(=O)Nc1cccc(F)c1)C(=O)c1cn(-c2ccccc2)nc1-c1ccc(F)cc1,0,31,19,6,35*
O=S(=O)(c1ccc(Cl)cc1)N1CCN(C(=S)Nc2ccc(F)c(Cl)c2)CC1,0,20,-6,-2,18*
COc1ccc(/C(N)=N/OC(=O)c2ccc([N+](=O)[O-])c(C)c2)cc1OC,0,10,1,0,-1
COCCOc1ccc(C(F)(F)F)cc1NC(=O)COC(=O)C12CC3CC(CC(O)(C3)C1)C2,0,3,8,2,26*
Cc1cc(C(=O)N[C@H](c2ccccc2)[C@@]2(C)C[C@@H]2[C@@H](C)C(=O)Nc2ccc3ccccc3c2)n(C)n1,1,20,28*,13*,-8
COc1ccc(CCNC(=S)NCCc2ccc(OC)c(OC)c2)cc1OC,0,-8,2,-2,27*
COc1ccc(NC(=O)CCC(=O)OCc2ccc([N+](=O)[O-])cc2)cc1,0,6,-4,-1,20*
COC(=O)COc1ccc2cccc(-n3cnnn3)c2c1,0,-5,-2,-2,0
COc1ccc(S(=O)(=O)Nc2ccc3c(c2)OCCO3)cc1Cl,0,12,7,0,-50
CC(=O)Nc1ccc(NC(=O)CS(=O)(=O)Cc2ccccc2)cc1,0,-5,-4,-2,13*
N#CCCN1CCN(S(=O)(=O)c2ccc(S(=O)(=O)NCC3CCCO3)cc2)CC1 (configuration not stated),0,-4,-1,2,0
COc1cc2ccccc2cc1C(=O)N/N=C/c1cccnc1,0,-5,-27,-12,83*

# Assay outcomes deposited in PubChem by several laboratories.
